Data: PubChem BioAssay (Tox21)
Records with an inconclusive call do not appear. Where a call stands in place of a potency, no number is given. Activity calls are given as the source filed them. Unless noted, calls follow the shape of the full dose curve.

Tests used:
[1] = Nuclear factor erythroid 2-related factor 2/antioxidant responsive element (Nrf2/ARE) small molecule agonists: qHTS cell viability counter screen in human keratinocytes (AID 1919968; active = well fitted curve in the direction sought with a large enough effect in the repeat runs; an effect the other way counts as inactive or inconclusive; also: nearly all actives have a fitted effect of over 55% in size; also: potency is read from the fitted curve at half-maximal effect)
In short: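 Stably transfected HaCaT (KeratinoSens), 1,500/well. Test agents in DMSO were applied for 23 h, 37 C/5% CO2. CellTiter-Fluor was incubated 1 h before the fluorescence read.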

[2] = Nuclear factor erythroid 2-related factor 2/antioxidant responsive element (Nrf2/ARE) small molecule agonists: luciferase reporter gene qHTS assay in human keratinocytes (AID 1919969); also: nearly all actives have a fitted effect of over 35% in size
[3] = target: Gonadotropin-releasing hormone receptor (Homo sapiens) (UniProt P30968); assay: Human gonadotropin-releasing hormone receptor (GnRHR) small molecule agonists, calcium flux assay in GnRHR-HEK293 cells (AID 1920063); also: nearly all actives have a fitted effect of over 35% in size
In short: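 Stable human GnRHR HEK293 line. 18 h plating, then calcium dye for 1 h at 37 C. Agonist-mode compound addition from DMSO stocks; fluorescence monitored 3 min.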

[4] = target: KiSS-1 receptor (Homo sapiens) (UniProt Q969F8); assay: Human kisspeptin (KISS1R) small molecule agonists, calcium flux assay in KISS1R-HEK293 cells (AID 1920064; active = well fitted curve in the direction sought with a large enough effect in the repeat runs; an effect the other way counts as inactive or inconclusive)
In short: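 After overnight (18 h) culture at 37 C/5% CO2, human KISS1R-HEK293 cells received calcium dye for 1 h, then test compound; emission at 540 nm (excitation 480 nm) was tracked for 3 min.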

[5] = G protein-coupled receptor (GPCR) small molecule agonists, calcium flux assay: HEK293 wild type cell line counter screen (AID 1920065)
In short: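 Following 18 h incubation at 37 C/5% CO2, plates got calcium dye for 1 h; compounds, ATP or DMSO were then pinned in and fluorescence followed kinetically (480/540 nm).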

[6] = p53 small molecule agonists, cell-based qHTS assay with human liver microsomes (AID 1963577)
In short: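 p53RE-bla reporter cells were pre-incubated 5 h at 37 C, then treated with compounds plus human liver microsomes (0.5 mg/mL final) and NADPH (0.5 mg/mL final) for 16 h at 37 C. Beta-lactamase activity was read by LiveBLAzer fluorescence after 2 h at room temperature.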

[7] = p53 small molecule agonists, cell-based qHTS assay with rat liver microsomes (AID 1963578)
In short: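 p53RE-bla cells were exposed to compounds together with rat liver microsomes (0.5 mg/mL final) and NADPH (0.5 mg/mL final) for 16 h at 37 C, then read by LiveBLAzer beta-lactamase fluorescence after 2 h at room temperature.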

[8] = p53 small molecule agonists, cell-based qHTS assay with human liver microsomes: qHTS cell viability counter screen (AID 1963579); also: nearly all actives have a fitted effect of over 45% in size
In short: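 p53RE-bla cells (4,000/well) were pre-incubated 5 h at 37 C, then given compounds in DMSO plus human liver microsomes (0.5 mg/mL final) and NADPH (0.5 mg/mL final) for 16 h at 37 C. Viability was read by CellTiter-Glo luminescence.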

[9] = p53 small molecule agonists, cell-based qHTS assay with rat liver microsomes: qHTS cell viability counter screen (AID 1963580); also: nearly all actives have a fitted effect of over 45% in size
In short: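 Luminescent ATP readout (CellTiter-Glo, 30 min at room temperature) reports viability of p53RE-bla HCT-116 cells after 16 h at 37 C with test compounds under metabolic activation by rat liver microsomes and NADPH at 0.5 mg/mL final each.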

[10] = p53 small molecule agonists, cell-based qHTS assay: qHTS cell viability counter screen (AID 1963581); also: nearly all actives have a fitted effect of over 45% in size
In short: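 qHTS counter screen: 16 h compound exposure at 37 C of p53RE-bla HCT-116 cells (4,000 per well, seeded 5 h prior), cell viability by ATP luminescence.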

[11] = p53 small molecule agonists, cell-based qHTS assay (AID 1963582; active = well fitted activation curve with a large enough effect in the signal ratio in the repeat runs, not every such curve was filed as active; the % refers to the signal ratio)
In short: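 Measured: fluorescence from cleaved LiveBLAzer substrate. System: p53RE-bla cells, 16 h compound treatment at 37 C, 2 h substrate step at room temperature.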

[12] = target: Muscarinic acetylcholine receptor M1 (Homo sapiens) (UniProt P11229); assay: Cholinergic receptor muscarinic 1 (CHRM1) small molecule antagonists, cell-based qHTS assay (AID 1963588); also: nearly all actives have a fitted effect of over 40% in size
In short: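 Compounds were tested at 15 concentrations in three independent runs. Dye-loaded CHRM1-CHO cells were exposed 5 min at room temperature before stimulation by acetylcholine added at 50nM. Intracellular calcium was read kinetically on FDSS for 3 min.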

[13] = target: Muscarinic acetylcholine receptor M1 (Homo sapiens) (UniProt P11229); assay: Cholinergic receptor muscarinic 1 (CHRM1) small molecule agonists, cell-based qHTS assay (AID 1963589); also: nearly all actives have a fitted effect of over 35% in size; also: potency is read from the fitted curve at half-maximal effect
In short: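 Kinetic fluorescence (1 s intervals) of calcium-sensitive dye in human M1 CHO cells after compound addition; cells pre-incubated 18 h at 37 C/5% CO2 and dye-loaded 1 h.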

[14] = cAMP Responsive Elements (CRE) small molecule agonists, cell-based qHTS assay (AID 1963590); also: potency is read from the fitted curve at half-maximal effect
In short: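 Test agents in DMSO were incubated 3 h at 37 C/5% CO2 with CRE-bla HEK 293T cells seeded 18 h earlier; LiveBLAzer B/G FRET substrate was added and read after 2 h at room temperature.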

[15] = cAMP Responsive Elements (CRE) small molecule antagonists, cell-based qHTS assay (AID 1963591; active = well fitted inhibition curve with a large enough effect in the signal ratio in the repeat runs, not every such curve was filed as active; the % refers to the signal ratio)
In short: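 Reporter line CRE-bla HEK 293T in dialyzed-FBS DMEM; cells preincubated 18 h, treated 3 h with compound plus NKH477 (0.25 uM final); LiveBLAzer FRET, 2 h RT.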

[16] = target: Beta-2 adrenergic receptor (Homo sapiens) (UniProt P07550); assay: Adrenergic beta2 receptor (ADRB2) small molecule antagonists, cell-based qHTS assay (AID 1963592); also: series mostly up to about 92 µM; nearly all actives have a fitted effect of over 50% in size
In short: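 Assay format: CHO-ADRB2 cells, 18-20hr seeding at 37C/5% CO2, then compound plus 1nM isoproterenol agonist mix for 0.5hr RT. Homogeneous time-resolved fluorescence cAMP detection after 1hr, expressed as 665/615 nm ratio.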

[17] = target: Beta-2 adrenergic receptor (Homo sapiens) (UniProt P07550); assay: Adrenergic beta2 receptor (ADRB2) small molecule agonists, cell-based qHTS assay (AID 1963593);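 also: CHO cells stably overexpressing human ADRB2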
In short: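 CHO cells stably over-expressing ADRB2 were plated overnight at 37C, then dosed with compounds plus a stimulation mix containing 100uM IBMX and 25uM Ro-20-1724 for 0.5hr at room temperature. cAMP was measured by HTRF competition, 1hr.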

[18] = target: D(2) dopamine receptor (Homo sapiens) (UniProt P14416); assay: Dopamine D2 receptor (DRD2) small molecule antagonists, cell-based qHTS assay (AID 1963595; active = well fitted inhibition curve with a large enough effect in the signal ratio in the repeat runs, with a control signal flat; the % refers to the signal ratio)
In short: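 Cells were plated and grown for 24 h at 37 °C. Ro20-1724 (0.1 mM final) went in first, then compound for 10 min. NKH477 (200 nM) with quinpirole (12 nM) followed for 30 min at RT, then HTRF detection reagents for 1 h.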

[19] = target: 5-hydroxytryptamine receptor 2A (Homo sapiens) (UniProt P28223); assay: 5-hydroxytryptamine receptor 2A (HTR2A) small molecule antagonists, cell-based qHTS assay (AID 1963586); also: nearly all actives have a fitted effect of over 45% in size
In short: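 CHO cells stably expressing human HTR2A were plated for 18 h at 37 C, then loaded with calcium dye for 1 h. Compounds were preincubated 5 min at room temperature before DOI (4 nM solution) was added. Kinetic fluorescence was read for 3 min.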

[20] = target: D(2) dopamine receptor (Homo sapiens) (UniProt P14416); assay: Dopamine D2 receptor (DRD2) small molecule agonists, cell-based qHTS assay (AID 1963594); also: nearly all actives have a fitted effect of over 35% in size
In short: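 HEK293 cells stably expressing DRD2 were cultured 24 h at 37 C, then given Ro20-1724 (0.1 mM final) and compounds for 10 min at room temperature. NKH477 (200nM) was then added for 30 min. cAMP was read by HTRF.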

Muscarinic acetylcholine receptor M1 (Homo sapiens), sequence (P11229 whole entry, looked up): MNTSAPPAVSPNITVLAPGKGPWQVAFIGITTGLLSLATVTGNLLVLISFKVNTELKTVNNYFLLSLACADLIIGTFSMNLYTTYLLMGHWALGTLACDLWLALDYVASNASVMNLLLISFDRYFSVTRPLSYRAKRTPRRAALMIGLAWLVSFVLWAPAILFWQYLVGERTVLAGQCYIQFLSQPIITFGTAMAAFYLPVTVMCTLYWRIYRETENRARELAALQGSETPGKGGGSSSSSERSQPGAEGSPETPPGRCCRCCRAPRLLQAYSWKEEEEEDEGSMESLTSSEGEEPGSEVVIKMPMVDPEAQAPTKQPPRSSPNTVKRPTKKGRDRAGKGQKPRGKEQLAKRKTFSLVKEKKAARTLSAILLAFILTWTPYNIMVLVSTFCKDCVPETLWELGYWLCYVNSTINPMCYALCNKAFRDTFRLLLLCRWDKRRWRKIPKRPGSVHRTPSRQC
KiSS-1 receptor (Homo sapiens), sequence (Q969F8 whole entry, looked up): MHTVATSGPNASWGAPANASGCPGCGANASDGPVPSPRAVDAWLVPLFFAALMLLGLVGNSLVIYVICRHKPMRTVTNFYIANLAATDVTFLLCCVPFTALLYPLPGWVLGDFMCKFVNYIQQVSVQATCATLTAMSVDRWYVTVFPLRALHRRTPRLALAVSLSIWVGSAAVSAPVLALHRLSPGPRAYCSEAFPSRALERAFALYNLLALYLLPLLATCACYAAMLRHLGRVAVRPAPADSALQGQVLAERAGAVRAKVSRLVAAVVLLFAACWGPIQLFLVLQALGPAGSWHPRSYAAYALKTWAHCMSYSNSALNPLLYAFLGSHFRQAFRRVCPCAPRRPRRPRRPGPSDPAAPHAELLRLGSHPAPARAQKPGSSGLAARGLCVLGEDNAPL
D(2) dopamine receptor (Homo sapiens), sequence (P14416 whole entry, looked up): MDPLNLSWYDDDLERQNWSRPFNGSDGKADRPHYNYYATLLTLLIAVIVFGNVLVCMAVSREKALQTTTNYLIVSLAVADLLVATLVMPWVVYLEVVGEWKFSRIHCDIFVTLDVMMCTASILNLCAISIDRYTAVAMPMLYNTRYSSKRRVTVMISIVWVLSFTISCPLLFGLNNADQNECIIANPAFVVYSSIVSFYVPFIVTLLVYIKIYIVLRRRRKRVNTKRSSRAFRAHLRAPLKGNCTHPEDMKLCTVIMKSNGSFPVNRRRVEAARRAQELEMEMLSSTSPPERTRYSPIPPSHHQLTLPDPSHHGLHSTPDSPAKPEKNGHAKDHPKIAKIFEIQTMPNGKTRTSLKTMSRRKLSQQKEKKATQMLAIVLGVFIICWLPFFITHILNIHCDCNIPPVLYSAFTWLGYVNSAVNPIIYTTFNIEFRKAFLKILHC
5-hydroxytryptamine receptor 2A (Homo sapiens), sequence (P28223 whole entry, looked up): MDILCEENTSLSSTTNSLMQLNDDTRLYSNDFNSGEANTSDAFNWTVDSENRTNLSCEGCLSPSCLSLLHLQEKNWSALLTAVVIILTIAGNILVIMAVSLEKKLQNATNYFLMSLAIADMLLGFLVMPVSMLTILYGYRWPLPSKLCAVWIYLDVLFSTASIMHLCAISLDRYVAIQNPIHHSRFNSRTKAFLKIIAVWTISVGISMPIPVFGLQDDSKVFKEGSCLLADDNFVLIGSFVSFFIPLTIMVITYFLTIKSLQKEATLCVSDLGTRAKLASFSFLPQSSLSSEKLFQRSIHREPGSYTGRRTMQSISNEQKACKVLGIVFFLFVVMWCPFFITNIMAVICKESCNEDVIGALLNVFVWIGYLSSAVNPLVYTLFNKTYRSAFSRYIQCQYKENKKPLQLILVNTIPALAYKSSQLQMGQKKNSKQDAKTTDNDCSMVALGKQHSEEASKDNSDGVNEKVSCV
Beta-2 adrenergic receptor (Homo sapiens), sequence (P07550 whole entry, looked up): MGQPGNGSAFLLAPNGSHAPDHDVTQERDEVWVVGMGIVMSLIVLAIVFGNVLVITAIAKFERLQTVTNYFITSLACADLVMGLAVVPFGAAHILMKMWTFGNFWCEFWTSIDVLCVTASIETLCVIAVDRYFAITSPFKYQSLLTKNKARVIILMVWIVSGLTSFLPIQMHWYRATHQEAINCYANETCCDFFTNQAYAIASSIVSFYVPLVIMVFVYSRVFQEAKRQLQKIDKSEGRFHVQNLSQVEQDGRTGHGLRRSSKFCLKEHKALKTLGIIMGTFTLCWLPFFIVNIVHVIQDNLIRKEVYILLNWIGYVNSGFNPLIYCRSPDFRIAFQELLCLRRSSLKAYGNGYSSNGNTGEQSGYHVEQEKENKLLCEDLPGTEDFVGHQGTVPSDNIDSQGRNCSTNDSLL
Gonadotropin-releasing hormone receptor (Homo sapiens), sequence (P30968 whole entry, looked up): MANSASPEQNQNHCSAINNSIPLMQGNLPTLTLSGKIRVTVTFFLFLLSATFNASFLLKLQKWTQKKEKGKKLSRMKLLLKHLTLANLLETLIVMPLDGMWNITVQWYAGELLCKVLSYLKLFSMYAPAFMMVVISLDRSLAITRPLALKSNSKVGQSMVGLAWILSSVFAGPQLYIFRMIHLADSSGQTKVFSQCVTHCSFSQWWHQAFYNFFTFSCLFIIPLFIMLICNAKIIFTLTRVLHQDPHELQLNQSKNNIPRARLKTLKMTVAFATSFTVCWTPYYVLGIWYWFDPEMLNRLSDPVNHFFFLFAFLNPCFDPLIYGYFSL

Row | SMILES | Potency [1] | Potency [2] | Potency [3] | Potency [4] | Potency [5] | Potency [6] | Potency [7] | Potency [8] | Potency [9] | Potency [10] | Potency [11] | Potency [12] | Potency [13] | Potency [14] | Potency [15] | Potency [16] | Potency [17] | Potency [18] | Potency [19] | Potency [20]
1 | N=c1nc(N2CCCCC2)cc(N)n1O | inactive | inactive | inactive | inactive | inactive | inactive | inactive | inactive | inactive | inactive | inactive | inactive | inactive | inactive | inactive | inactive | inactive | inactive | – | –
2 | Cc1ccc2ccccc2c1[N+](=O)[O-] | inactive | inactive | inactive | inactive | inactive | inactive | inactive | inactive | inactive | inactive | inactive | inactive | inactive | inactive | inactive | inactive | inactive | inactive | inactive | inactive
3 | CCC(=O)OCc1ccccc1 | inactive | inactive | inactive | inactive | inactive | inactive | inactive | inactive | inactive | inactive | inactive | inactive | inactive | inactive | inactive | inactive | – | inactive | inactive | inactive
4 | Cc1cncc(C)c1 | inactive | inactive | inactive | inactive | inactive | inactive | inactive | inactive | inactive | inactive | inactive | inactive | inactive | inactive | inactive | inactive | inactive | inactive | – | inactive
5 | COc1cc2c(Nc3ccc(Br)cc3F)ncnc2cc1OCC1CCN(C)CC1 | inactive | inactive | inactive | inactive | inactive | inactive | inactive | inactive | inactive | inactive | inactive | inactive | inactive | inactive | inactive | inactive | – | inactive | inactive | inactive
6 | CCOc1ccc(Cc2nccc3cc(OCC)c(OCC)cc23)cc1OCC | 4.22 µM (active) | inactive | inactive | inactive | inactive | inactive | inactive | inactive | inactive | inactive | inactive | inactive | inactive | 6.68 µM (active) | inactive | inactive | – | – | inactive | inactive
7 | Cc1c(I)c(=O)n(-c2ccccc2)n1C | inactive | inactive | inactive | inactive | inactive | inactive | inactive | inactive | inactive | inactive | inactive | inactive | 0.0379 µM (active) | inactive | inactive | inactive | inactive | inactive | – | –
8 | O=C1Cc2cc(Cl)ccc2N1 | inactive | inactive | inactive | inactive | inactive | inactive | inactive | inactive | inactive | inactive | inactive | inactive | inactive | inactive | inactive | – | inactive | inactive | inactive | inactive
9 | CCCCOCCCC | inactive | inactive | inactive | inactive | inactive | inactive | inactive | inactive | inactive | inactive | inactive | inactive | inactive | inactive | inactive | inactive | inactive | inactive | inactive | inactive
10 | c1ccc(CCc2ccccc2)cc1 | inactive | inactive | inactive | inactive | inactive | inactive | inactive | inactive | inactive | inactive | inactive | inactive | inactive | inactive | – | – | inactive | inactive | inactive | inactive
11 | NCC1(Cc2noc(=O)[nH]2)CCCCC1 | inactive | inactive | inactive | inactive | inactive | inactive | inactive | inactive | inactive | inactive | inactive | inactive | inactive | inactive | inactive | inactive | inactive | inactive | – | –
12 | CC(=O)C(C)O (stereo not drawn) | inactive | inactive | inactive | inactive | inactive | inactive | inactive | inactive | inactive | inactive | inactive | inactive | inactive | inactive | inactive | inactive | inactive | inactive | inactive | inactive
13 | CCNc1nc(N)nc(Cl)n1 | inactive | inactive | inactive | inactive | inactive | inactive | inactive | inactive | inactive | inactive | inactive | inactive | inactive | inactive | inactive | inactive | – | – | inactive | inactive
14 | CC12CCC(C(=O)C1=O)C2(C)C (stereo not drawn) | inactive | inactive | inactive | inactive | inactive | inactive | inactive | inactive | inactive | inactive | inactive | inactive | inactive | inactive | inactive | inactive | inactive | inactive | inactive | inactive
15 | C[n+]1ccn(Cc2ccccc2)c1 | inactive | inactive | inactive | inactive | inactive | inactive | inactive | inactive | inactive | inactive | inactive | inactive | inactive | inactive | inactive | inactive | – | inactive | inactive | inactive
